Data: PubChem BioAssay
“And” between values parts separate entries of the source, which are not always exact repeats. Identical values can stand only once. The source made the active and inactive calls. Unless noted, the rule behind the calls is not given here.

Tests used:
[1] = system: Wnt5a (protein binding on small-molecule microarray); test: small molecules binding Wnt5a protein – biophysical, small-molecule microarray, 635/667 nm fluorescence, primary screen (AID 1142); settings: 635 nm fluorescence, higher = more signal;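 note: fluorescence read at 667 nm with signal to noise per printed feature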
[2] = ATP-based viability of Huh7 replicon cells – cell-based, CellTiter-Glo luminescence, basal, 48 h, cytotoxicity control for HCV replication inhibitor project, primary screen (AID 1143); settings: higher = more signal, called active from +8 up or from −8 down;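 note: Huh7 hepatoma cells carrying a hepatitis C replication reporter with no stimulus; test concentration not given here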
[3] = Pseudomonas biofilm growth suppression – PAO1 strain, BacTiter-Glo luminescence, LB-PBS, primary screen (AID 1144); settings: P. aeruginosa PAO1 biofilm, 12 h, higher = more signal
[4] = basal CRE-LacZ reporter activity in PC12 – cell-based, unstimulated, primary screen (AID 1145); settings: no forskolin, luminescence, 4.5 h, higher = more signal, called active from +8 up or from −8 down
[5] = forskolin-driven CRE-LacZ activity in PC12 – cell-based, CRE-LacZ reporter, forskolin-stimulated, primary screen (AID 1146); settings: luminescence, 4.5 h, higher = more signal, called active from +8 up or from −8 down;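 note: PC12 cells with 6xCRE LacZ reporter stimulated by forskolin 10 µM; beta-galactosidase reporter signal reflecting CREB driven transcription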
[6] = target: Streptavidin (Streptomyces avidinii) (UniProt P22629); test: compounds binding control protein streptavidin – biophysical, small-molecule microarray, 635/667 nm fluorescence, artefact control for SMM compound annotation, primary screen (AID 1147); settings: higher = more signal;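 note: signal reflects streptavidin binding to arrayed compounds as a control protein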
Chain of Streptavidin (Streptomyces avidinii) (P22629 whole entry, looked up): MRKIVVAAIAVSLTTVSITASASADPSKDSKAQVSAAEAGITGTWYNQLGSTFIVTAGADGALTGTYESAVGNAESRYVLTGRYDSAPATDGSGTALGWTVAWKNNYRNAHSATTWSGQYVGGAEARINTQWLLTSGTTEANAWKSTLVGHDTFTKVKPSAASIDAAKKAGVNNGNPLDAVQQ

[7] = probe aInhba binding on compound microarray – biochemical, small-molecule microarray, 635/667 nm fluorescence, primary screen (AID 1148); settings: higher = more signal;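 note: score merges 667nm spot fluorescence with signal-to-noise for antibody binding to printed compounds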
Torsin-1A (Homo sapiens) [8] = target: Torsin-1A (Homo sapiens) (UniProt O14656); test: TOR1A wild-type binding on microarray – cell lysate, small-molecule microarray, lysate, 635/667 nm, primary screen (AID 1149); settings: COS7 hTOR1A-WT lysate, 635 nm fluorescence, higher = more signal
Chain of Torsin-1A (Homo sapiens) (O14656 whole entry, looked up): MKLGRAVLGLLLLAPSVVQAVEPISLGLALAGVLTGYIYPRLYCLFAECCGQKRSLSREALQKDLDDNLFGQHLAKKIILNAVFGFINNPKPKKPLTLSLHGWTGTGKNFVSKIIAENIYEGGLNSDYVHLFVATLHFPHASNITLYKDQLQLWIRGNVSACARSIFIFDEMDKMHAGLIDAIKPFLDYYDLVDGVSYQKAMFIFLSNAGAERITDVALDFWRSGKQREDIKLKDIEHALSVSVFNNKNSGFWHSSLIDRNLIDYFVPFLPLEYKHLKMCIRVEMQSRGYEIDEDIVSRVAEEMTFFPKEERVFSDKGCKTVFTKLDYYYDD

Torsin-1A (Homo sapiens) [9] = target: Torsin-1A (Homo sapiens) (UniProt O14656); test: torsin A mutant lysate binding on microarrays – cell lysate, small-molecule microarray, COS7 lysate, 635/667 nm fluorescence, primary screen (AID 1150); settings: COS7 hTOR1A mutant lysate, 635 nm fluorescence, higher = more signal;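 note: score pools 667 nm emission and signal to noise measuring lysate protein binding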
[10] = system: Sonic hedgehog protein (Shh); test: Sonic hedgehog microarray binding compounds – biochemical, small-molecule microarray, 635/667 nm fluorescence, primary screen (AID 1151); settings: 635 nm fluorescence, higher = more signal;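 note: Shh protein binding to compounds spotted on small-molecule microarray slides; score combines spot fluorescence intensity with signal-to-noise across triplicate slides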
[11] = optical density shifts of acrAB sulA E. coli – strain DRC41, OD650, 48 h, E. coli filamentation inducer project, primary screen (AID 1152); settings: higher = more signal, called active from +8 up or from −8 down;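 note: E. coli MC1000 strain DRC41 lacking acrAB efflux pump and sulA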
[12] = probe aLefty1 binding on compound microarray – biochemical, small-molecule microarray, 635/667 nm fluorescence, primary screen (AID 1153); settings: higher = more signal;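 note: score merges spot fluorescence with signal-to-noise ratio from the scanned slide images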
[13] = plasmodial surface anion channel blockers, osmotic lysis – cell-based, P. falciparum Indochina, OD700, 1 h, primary screen (AID 1154); settings: P. falciparum Indochina infected RBC osmotic lysis, higher = more signal, called active from +8 up or from −8 down
[14] = plasmodial surface anion channel blockers, osmotic lysis – cell-based, P. falciparum Indochina, OD700, 2 h, primary screen (AID 1155);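 note: lysis reports solute entry through the parasite surface anion channel PSAC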; settings: P. falciparum Indochina infected erythrocytes, higher = more signal, called active from +8 up or from −8 down
[15] = changes in parasitized red cell lysis, either direction – P. falciparum Indochina, OD700, 3 h, PSAC antagonist project, primary screen (AID 1156); settings: P. falciparum-infected erythrocytes, osmotic lysis, higher = more signal, called active from +8 up or from −8 down
[16] = plasmodial surface anion channel blockers, osmotic lysis – cell-based, P. falciparum Indochina, OD700, 18 h, primary screen (AID 1157); settings: P. falciparum Indochina infected erythrocytes, osmotic lysis OD700, 18 h; higher = more signal, called active from +8 up or from −8 down
[17] = S6 kinase pathway phospho-S6 level changes – cell-based, A549, cytoblot, luminescence, serum-stimulated, primary screen (AID 1158); settings: 5 h, higher = more signal;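 note: serum-stimulated A549 lung adenocarcinoma cells; signal is phosphorylated S6 detected by cytoblot immunostaining with HRP secondary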
[18] = target: NADPH oxidase 2 (Homo sapiens) (UniProt P04839); test: compounds shifting NOX2 Amplex Red fluorescence – cell-based, HEK293-NOX2, PMA-stimulated, NOX inhibitor project, primary screen (AID 1159); settings: 45 min, higher = more signal, called active from +8 up or from −8 down; note: test concentration not given here
Chain of NADPH oxidase 2 (Homo sapiens) (P04839 whole entry, looked up): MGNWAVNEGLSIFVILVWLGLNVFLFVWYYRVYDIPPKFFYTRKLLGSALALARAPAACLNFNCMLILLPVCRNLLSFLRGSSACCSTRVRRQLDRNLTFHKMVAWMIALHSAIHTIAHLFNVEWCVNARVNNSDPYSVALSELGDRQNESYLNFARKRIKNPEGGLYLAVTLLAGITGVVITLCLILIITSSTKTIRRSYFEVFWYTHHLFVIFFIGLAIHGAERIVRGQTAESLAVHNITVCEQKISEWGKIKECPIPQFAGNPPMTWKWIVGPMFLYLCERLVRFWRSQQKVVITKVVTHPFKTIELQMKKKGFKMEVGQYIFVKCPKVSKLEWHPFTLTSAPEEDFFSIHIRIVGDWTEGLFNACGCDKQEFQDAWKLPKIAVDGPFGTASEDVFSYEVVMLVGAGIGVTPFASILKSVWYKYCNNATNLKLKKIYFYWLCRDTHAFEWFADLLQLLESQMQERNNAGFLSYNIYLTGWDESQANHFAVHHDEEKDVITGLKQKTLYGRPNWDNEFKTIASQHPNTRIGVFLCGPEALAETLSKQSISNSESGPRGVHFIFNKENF

[19] = target: NADPH oxidase 4 (Homo sapiens) (UniProt Q9NPH5); test: compounds shifting NOX4 Amplex Red fluorescence – cell-based, HEK293-NOX4, tetracycline-induced, NOX inhibitor project, primary screen (AID 1160); settings: HEK293-NOX4, Amplex Red H2O2 fluorescence, 45 min; higher = more signal, called active from +8 up or from −8 down
Chain of NADPH oxidase 4 (Homo sapiens) (Q9NPH5 whole entry, looked up): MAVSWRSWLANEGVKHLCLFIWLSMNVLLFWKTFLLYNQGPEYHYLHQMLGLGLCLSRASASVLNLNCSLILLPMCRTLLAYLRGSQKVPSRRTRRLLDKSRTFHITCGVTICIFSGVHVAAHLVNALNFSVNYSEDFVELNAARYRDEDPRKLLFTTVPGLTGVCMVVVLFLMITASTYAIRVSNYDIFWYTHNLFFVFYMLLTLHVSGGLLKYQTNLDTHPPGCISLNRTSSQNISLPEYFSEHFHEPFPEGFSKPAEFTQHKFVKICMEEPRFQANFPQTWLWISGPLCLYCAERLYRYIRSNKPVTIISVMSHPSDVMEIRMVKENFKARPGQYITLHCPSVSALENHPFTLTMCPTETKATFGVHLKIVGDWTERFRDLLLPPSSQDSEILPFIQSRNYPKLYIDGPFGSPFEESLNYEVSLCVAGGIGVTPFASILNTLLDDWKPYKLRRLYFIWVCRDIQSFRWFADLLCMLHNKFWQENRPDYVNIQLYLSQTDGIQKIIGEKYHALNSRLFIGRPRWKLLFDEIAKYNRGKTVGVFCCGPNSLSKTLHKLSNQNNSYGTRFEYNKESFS

[20] = target: NADPH oxidase 5 (Homo sapiens) (UniProt Q96PH1); test: compounds shifting NOX5 Amplex Red fluorescence – cell-based, HEK293-NOX5, NOX inhibitor project, primary screen (AID 1161); settings: HEK293-NOX5, ionomycin, 45 min, higher = more signal
Chain of NADPH oxidase 5 (Homo sapiens) (Q96PH1 whole entry, looked up): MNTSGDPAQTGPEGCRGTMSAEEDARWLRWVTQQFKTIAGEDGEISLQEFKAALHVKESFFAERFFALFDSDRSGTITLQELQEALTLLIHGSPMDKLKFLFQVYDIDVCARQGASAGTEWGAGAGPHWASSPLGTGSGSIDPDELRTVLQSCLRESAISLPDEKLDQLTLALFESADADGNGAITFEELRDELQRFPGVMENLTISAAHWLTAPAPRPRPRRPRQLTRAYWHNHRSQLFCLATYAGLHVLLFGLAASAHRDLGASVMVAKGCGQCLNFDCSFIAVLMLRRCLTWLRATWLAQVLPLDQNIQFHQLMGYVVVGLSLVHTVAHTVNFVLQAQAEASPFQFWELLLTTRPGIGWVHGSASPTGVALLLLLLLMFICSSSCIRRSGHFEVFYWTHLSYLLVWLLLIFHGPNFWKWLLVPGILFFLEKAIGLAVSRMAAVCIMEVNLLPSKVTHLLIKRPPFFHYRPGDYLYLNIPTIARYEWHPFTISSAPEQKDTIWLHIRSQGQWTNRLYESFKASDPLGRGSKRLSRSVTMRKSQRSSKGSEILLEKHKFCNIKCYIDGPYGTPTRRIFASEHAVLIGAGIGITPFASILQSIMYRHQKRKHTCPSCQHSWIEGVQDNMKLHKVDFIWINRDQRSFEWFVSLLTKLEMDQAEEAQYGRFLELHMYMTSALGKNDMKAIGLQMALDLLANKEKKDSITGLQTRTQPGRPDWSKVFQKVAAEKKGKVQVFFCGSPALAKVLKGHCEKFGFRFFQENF

Compound	composite z-score [1]	z-score [2]	z-score [3]	z-score [4]	z-score [5]	composite z-score [6]	composite z-score [7]	composite z-score (Torsin-1A (Homo sapiens) [8])	composite z-score (Torsin-1A (Homo sapiens) [9])	composite z-score [10]	z-score [11]	composite z-score [12]	z-score [13]	z-score [14]	z-score [15]	z-score [16]	z-score [17]	z-score [18]	z-score [19]	z-score [20]
CCOC(=O)[C@@H]1CC=C2CC1C(=O)N1CCC[C@@H]1[C@H]2O[Si](C)(C)C(C)(C)C (stereo not given in full)	-0.12 and -0.752	0.856 (inactive) and -3.46 (inactive)	0.318 (inactive) and 0.0257 (inactive)	-0.692 (inactive) and -1.5 (inactive)	1.25 (inactive) and -1.04 (inactive)	-0.759 and -2.05	0.027 and -0.319	-0.408 and -2.35	-0.0943 and -2.33	-0.085 and -0.0655	-1.02 (inactive) and -0.796 (inactive)	-0.199 and -0.417	-0.0845 (inactive) and 0.699 (inactive)	-0.474 (inactive) and 0.0056 (inactive)	-0.495 (inactive) and 0.882 (inactive)	-0.0374 (inactive) and 0.133 (inactive)	0.308 and -0.0299	-0.0861 (inactive) and -0.161 (inactive)	1.2 (inactive) and -0.116 (inactive)	-1.02 and -2.48
CC(C)C(=O)N[C@@H]1CCCN1C(=O)C=Cc1ccccc1	-0.0494	0.135 (inactive)	1.06 (inactive)	0.56 (inactive)	0.685 (inactive)	0.504	-0.0216	0.841	0.448	0.605	0.214 (inactive)	-0.101	-0.272 (inactive)	0.274 (inactive)	-0.77 (inactive)	-0.241 (inactive)	-0.685	-0.457 (inactive)	0.53 (inactive)	0.434
C=C[C@@H](OC)[C@H](O)c1ccc(OCCO)cc1	-0.825 and -0.361	0.423 (inactive) and -2.25 (inactive)	-0.765 (inactive) and -0.622 (inactive)	-0.883 (inactive) and -0.184 (inactive)	-0.812 (inactive) and -1.15 (inactive)	-0.912 and -1.1	-0.271 and -0.128	-1.95 and -1.96	-2.39 and -0.212	0.18 and -0.247	-0.368 (inactive) and 2.73 (inactive)	-0.0984 and -0.53	-0.167 (inactive) and 1.57 (inactive)	0.139 (inactive) and -0.317 (inactive)	-0.123 (inactive) and -0.29 (inactive)	0.278 (inactive) and -0.993 (inactive)	-0.424 and 2.8	-0.394 (inactive) and -0.426 (inactive)	-0.164 (inactive) and -0.249 (inactive)	-0.743 and -1.57
COC(=O)C1=C(C)N(Cc2ccccc2)C2=C3C(=O)CCC[C@@H]3[C@@](O)(C(=O)OC)C(=O)N2[C@@H]1c1ccccc1	-0.0849 and 0.288	-0.5 (inactive) and -1.53 (inactive)	0.311 (inactive)	1.65 (inactive) and 1.38 (inactive)	0.703 (inactive) and -1.7 (inactive)	0.14 and -0.503	0.155 and -0.0762	0.555 and -0.0343	0.844 and 0.0578	0.544 and 0.586	0.941 (inactive) and 1.15 (inactive)	-0.0275 and 0.106	-0.0542 (inactive) and 0.644 (inactive)	0.23 (inactive) and -0.736 (inactive)	-0.689 (inactive) and 0.924 (inactive)	0.249 (inactive) and -0.767 (inactive)	-0.0885 and 0.778	1.08 (inactive) and -0.368 (inactive)	-0.0562 (inactive) and 0.13 (inactive)	-0.0435 and -0.704
COC(=O)C1=C2N(Cc3ccccc3)C(C)=C(C(=O)OC)[C@@H](c3ccccc3)N2C(=O)[C@](O)(C(=O)OC)C1	-0.0382 and -0.0845	-0.124 (inactive) and 0.0688 (inactive)	0.917 (inactive) and -0.22 (inactive)	2.08 (inactive) and 1.8 (inactive)	-1.03 (inactive) and -0.435 (inactive)	-0.302 and -0.327	-0.0736 and -0.0895	1.04 and 2.21	0.42 and 3.89	0.71 and 0.673	0.33 (inactive) and -0.579 (inactive)	-0.0694 and -0.189	1.6 (inactive) and 0.553 (inactive)	1.02 (inactive) and 0.676 (inactive)	0.878 (inactive) and -0.159 (inactive)	0.468 (inactive) and 0.318 (inactive)	-0.482 and -0.524	0.258 (inactive) and 0.184 (inactive)	0.64 (inactive) and 0.0139 (inactive)	0.932 and 0.724
C=CCN(CCCCC)C(=O)C1N(CCCCCCO)C(=O)C2C(C(=O)O)C3C=CC21O3 (stereo not given)	-0.332 and -1.43	0.289 (inactive) and 0.729 (inactive)	1.69 (inactive) and 2.31 (inactive)	0.333 (inactive) and -0.497 (inactive)	-0.587 (inactive) and -0.0866 (inactive)	-1.69 and -1.59	-0.173 and -0.233	-2.55 and -3.31	-1.53 and 0.765	-0.661 and -1.21	-0.559 (inactive) and -0.794 (inactive)	-0.191 and 0.29	0.0275 (inactive) and 0.375 (inactive)	-0.76 (inactive) and 0.22 (inactive)	-0.627 (inactive) and -0.419 (inactive)	-0.33 (inactive) and 0.404 (inactive)	-0.539 and -0.626	1.07 (inactive) and 0.619 (inactive)	-0.208 (inactive) and -0.169 (inactive)	1.08 and 1.26
COC(=O)C1=C(C)N(Cc2ccccc2)C2=C(C(C)=O)[C@H](c3ccccc3)[C@@](O)(C(=O)OC)C(=O)N2[C@@H]1c1ccccc1	0.142 and -0.0685	-0.912 (inactive) and -3.17 (inactive)	-1.5 (inactive)	1.1 (inactive) and 0.916 (inactive)	-0.213 (inactive) and -0.284 (inactive)	0.499 and -0.212	0.105 and -0.171	0.576 and -0.313	0.9 and -0.211	0.686 and 0.16	0.363 (inactive) and -0.426 (inactive)	-0.0908 and -0.118	1.65 (inactive) and 0.383 (inactive)	0.441 (inactive) and -0.0277 (inactive)	1.2 (inactive) and -1.16 (inactive)	0.419 (inactive) and -0.175 (inactive)	0.582 and 3.5	2.34 (inactive) and -3.45 (inactive)	0.687 (inactive) and 0.321 (inactive)	0.784 and 0.53
C=C[C@@H](C)[C@@H](O)c1ccc(OCCO)cc1	-1.29 and -1.06	-0.295 (inactive) and -0.245 (inactive)	-0.828 (inactive) and -0.12 (inactive)	0.105 (inactive) and 1.46 (inactive)	-0.466 (inactive) and -0.637 (inactive)	-1.1 and -0.908	-0.312 and -0.213	-3.3 and -3.39	-2.66 and -2.95	-1.39 and 0.319	0.155 (inactive) and 1.8 (inactive)	-0.237 and -0.102	1.23 (inactive) and 0.481 (inactive)	0.568 (inactive) and -0.311 (inactive)	0.321 (inactive) and -0.929 (inactive)	0.281 (inactive) and -0.873 (inactive)	0.0021 and 0.856	-0.228 (inactive) and -0.985 (inactive)	-0.115 (inactive) and -0.247 (inactive)	-0.0389 and -0.521
